# Laboratory results taken from PubChem BioAssay (NCATS).
# Where “and” joins values, the source holds several entries; their conditions need not be identical. Equal entries are not always repeated. Inconclusive results are not listed. Unmarked numbers belong to inactive results. Calls of active or inactive are those of the source. Calls come from the whole dose curve; as a rule, active = well fitted inhibition curve with a large enough effect; inconclusive = small, poorly fitted or top-dose-only effect; inactive = flat fitted curve, though single readings scatter.
# System: MCC-13
# Experiment: qHTS assay to identify novel small-molecules to repurpose for Merkel cell carcinoma treatment (AID 1296009); note: nearly all actives have a fitted effect of over 60% in size
# Conditions: MCC and control cell lines, CellTiter-Glo viability, 72 h; series mostly up to 46 µM; activity change, negative = cytotoxicity: at the top concentration
# In short: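 Cells were treated for 72 hr at 37 degree celsius with compounds in 8- or 11-point dose response. Viability was read by CellTiter-Glo luminescence, normalized to no-cell (cytotoxicity) and DMSO controls.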
# % is set by controls: 0 for no effect and ±100 for the full control effect; potency is the fitted concentration of half-maximal effect.
SMILES,"activity change, negative = cytotoxicity",Potency
O=C(OC1C[C@H]2CC[C@@H](C1)[N+]21CCCC1)C(O)(c1ccccc1)c1ccccc1 (stereo not given in full),7.47%,–
Oc1ccc2ccccc2c1SSc1c(O)ccc2ccccc12,-16%,–
Oc1ccc(-c2nc(-c3ccc(F)cc3)c(-c3ccncc3)[nH]2)cc1,-6.16%,–
Nc1ccn([C@@H]2O[C@H](CO)[C@@H](O)C2O)c(=O)n1 (stereo not given in full),-3.1%,–
CC1(C)C(=O)N(CCN2CCC(C(=O)c3ccc(F)cc3)CC2)c2ccccc21,-0.067%,–
C[C@]12CCC(=O)C=C1CC[C@@H]1[C@H]2[C@@H](O)C[C@@]2(C)[C@H]1CC[C@]2(O)C(=O)CO,4.83%,–
O=C(c1ccccc1)c1ccc2n1CCC2C(=O)O (stereo not given),–,inactive
CCOC(=O)C(C)Oc1cccc2c(=O)n(CC(=O)Nc3ccc4c(c3)OCCO4)ccc12 (stereo not given),2.77%,–
O=C(CS(=O)Cc1ccco1)NCC=CCOc1cc(CN2CCCCC2)ccn1 (stereo not given),1.93%,–
COC(=O)C1=C(C)NC(C)=C(C(=O)OC(C)C)C1c1cccc2nonc12 (stereo not given),–,inactive
CC[C@]1(O)C[C@H]2CN(CCc3c([nH]c4ccccc34)[C@@](C(=O)OC)(c3cc4c(cc3OC)N(C=O)[C@H]3[C@@](O)(C(=O)OC)[C@H](OC(C)=O)[C@]5(CC)C=CCN6CC[C@]43[C@@H]65)C2)C1,–,209 nM (active) and 376 nM (active)
Clc1ccc2c(N3CCN(CCCN4CCN(c5ccnc6cc(Cl)ccc56)CC4)CC3)ccnc2c1,-7.1% [at 16.1 µM],–
CN(C)c1ccc2nc3ccc(=[N+](C)C)cc-3sc2c1,–,7.43 µM (active) and 2.66 µM (active)
CC(C)(S)[C@@H](N)C(=O)O,8.42%,–
COc1cc2c(N3CCN(C(=O)Nc4ccc(OC(C)C)cc4)CC3)ncnc2cc1OCCCN1CCCCC1,–,inactive
O=c1oc2cc(O)ccc2s1,-3.88%,–
NS(=O)(=O)c1cc(C(=O)O)c(NCc2ccco2)cc1Cl,–,inactive
C[C@@H](c1ncncc1F)[C@](O)(Cn1cncn1)c1ccc(F)cc1F,-0.884%,–

SMILES,"activity change, negative = cytotoxicity",Potency
O=C(O)c1cn(-c2ccc(F)cc2)c2cc(N3CCNCC3)c(F)cc2c1=O,–,inactive
CC(C)[N+]1(C)[C@@H]2CC[C@H]1CC(OC(=O)C(CO)c1ccccc1)C2 (stereo not given in full),-9.04%,–
Cc1ccc(S(=O)(=O)NC(=O)NN2CC3CCCC3C2)cc1 (stereo not given),–,inactive
O=C(CCc1ccc(O)cc1)c1c(O)cc(O)cc1O,-15%,–
Cc1cccc(-c2[nH]ncc2-c2ccc3ncccc3n2)n1,-0.723%,–
CCCOc1ccc2nc(NC(=O)OC)[nH]c2c1,–,188 nM (active)
O=c1c(O)c(-c2ccc(O)cc2O)oc2cc(O)cc(O)c12,1.4%,–
S=c1nc[nH]c2nc[nH]c12,–,2.99 µM (active) and 11.8 µM (active)
O=C1NC(=O)C(c2ccccc2[N+](=O)[O-])=C1Nc1ccc(O)c(Cl)c1,0.892%,–
N=C(N=C(N)N)N1CCOCC1,–,inactive
O=c1c(O)c(-c2cc(O)c(O)c(O)c2)oc2cc(O)cc(O)c12,16.3%,–
O=P(O)(O)C(O)(Cn1ccnc1)P(=O)(O)O,1.15% [at 16.1 µM],–
COc1cc(OC)c(C(=O)CCCN2CCCC2)c(OC)c1,–,inactive
CC(C)c1ccc2c(c1)c(SC(C)(C)C)c(CC(C)(C)C(=O)O)n2Cc1ccc(Cl)cc1,-3.8%,–
Cc1cc(C2CCCCC2)n(O)c(=O)c1,–,10600 nM (active)
Cc1nc2n(c(=O)c1CCN1CCC(c3noc4cc(F)ccc34)CC1)CCCC2,–,inactive
CN(C)CCCC1(c2ccc(F)cc2)OCc2cc(C#N)ccc21 (stereo not given),-6.39%,–
